# KB-3-1 tox: qHTS assay for MDR1-selective chemotherapeutics: Primary screen using the parental adenocarcinoma cell KB-3-1; KB-3-1 viability, CellTiter-Glo ATP luminescence, 72 h; 400,000 tested, 1.4% active; AID 1347075, 2019; Potency, µM (series often up to 46.1 µM), usual class: cytotoxic; further: potency means the concentration at half of the fitted maximal effect; on the % scale 0 is the no-effect control and ±100 the full control effect; nearly all actives have a fitted effect of over 60% in size
#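 Parental KB-3-1 adenocarcinoma cells in phenol-red-free DMEM with 10% FBS were pin-treated with compounds at several concentrations, incubated 72 h at 37 °C, and viability read by CellTiter-Glo luminescence; concentration-effect curves were fitted after normalization.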
# ASM inhibitor: Inhibitors of Secretory Acid Sphingomyelinase (S-ASM): qHTS; Sphingomyelin phosphodiesterase (Homo sapiens), P17405; 340,000 tested, 0.006% active; AID 504937, 2011; placental ASM, HMU-PC fluorogenic substrate, 60 min; Potency, µM (series often up to 57.5 µM), for inactives: top-dose activity change, negative = inhibition, hits mostly inhibitors; further: potency means the concentration at half of the fitted maximal effect
# Target sequence (P17405 47-631 limits assumed): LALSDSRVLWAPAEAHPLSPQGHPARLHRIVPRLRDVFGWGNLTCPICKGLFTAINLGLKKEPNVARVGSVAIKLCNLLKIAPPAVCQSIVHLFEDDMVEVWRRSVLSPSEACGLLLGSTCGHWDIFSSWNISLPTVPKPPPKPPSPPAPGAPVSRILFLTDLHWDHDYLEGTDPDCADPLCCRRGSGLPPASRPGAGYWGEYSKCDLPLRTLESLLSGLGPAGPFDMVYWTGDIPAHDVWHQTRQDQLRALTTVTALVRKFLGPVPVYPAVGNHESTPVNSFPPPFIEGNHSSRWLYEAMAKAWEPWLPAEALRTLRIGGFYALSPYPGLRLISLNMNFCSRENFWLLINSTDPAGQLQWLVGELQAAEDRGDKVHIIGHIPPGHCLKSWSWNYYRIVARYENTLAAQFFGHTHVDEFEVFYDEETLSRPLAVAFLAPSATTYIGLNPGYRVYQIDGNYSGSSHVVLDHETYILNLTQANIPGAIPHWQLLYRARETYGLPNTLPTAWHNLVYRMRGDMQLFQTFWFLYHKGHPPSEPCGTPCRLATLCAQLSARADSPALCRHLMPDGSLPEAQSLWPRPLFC
#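 Fluorogenic HMU-PC substrate (9 uM final) is turned over by placental ASM in 60 min at 37 C after a 10 min compound preincubation. Reaction ended by alkaline stop (pH 10), with fluorescence read at 386/447 nm.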
# SW480 rereplic: A quantitative high throughput screen for small molecules that induce DNA re-replication in SW480 colon adenocarcinoma cells. Potency, µM (highest dose often 46.1 µM), for inactives: at the highest dose re-replication activation, actives largely listed as activators. AID 624297, 2012. SW480 DNA re-replication, Hoechst DNA content imaging, 48 h. 340,000 tested, 1.8% active; further: potency means the concentration at half of the fitted maximal effect; % of control where 0% means no effect; nearly all actives have a fitted effect of over 55% in size
#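 Quantitative HTS format with DMSO vehicle controls; 48 hr drug incubation at 37 C, then 40 min Hoechst staining and scanning imager measurement at 405 nm excitation.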
# Giardia killer: Small Molecules that selectively kill Giardia lamblia: qHTS | activity change, % at 7.66 µM, hits read low | 340,000 tested, 0.15% active | Giardia lamblia trophozoite viability; in the data active means activity change below about -80%; inconclusive means between about -30% and that limit;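 further: parasites exposed to compound for two days anaerobically before the ATP read; on the % scale 0 is the no-effect control and ±100 the full control effect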
#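 Trophozoite viability was measured as ATP-dependent luminescence, read 15-30 min after reagent addition. Before that, parasites at 100 cells/well were exposed to compounds for 48 h, anaerobically, at 37 deg C.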
# MCF10A rereplic: A quantitative high throughput screen for small molecules that induce DNA re-replication in MCF 10a normal breast cells; MCF 10A DNA re-replication, Hoechst nuclear intensity, 48 h; Potency, µM (doses to about 46.1 µM), inactives show top-dose activity, positive = re-replication, actives largely listed as activators; 350,000 tested, 2.9% active; AID 624296, 2012; further: potency means the concentration at half of the fitted maximal effect; % of control where 0% means no effect; nearly all actives have a fitted effect of over 50% in size
# KB-V1 cytotox: qHTS assay for MDR1-selective chemotherapeutics: Primary screen using the drug-selected MDR subline cells KB-V1; KB-V1 MDR cells viability, CellTiter-Glo, 72 h; Potency, µM (top dose mostly 46.1 µM), hits mostly cytotoxic; 400,000 tested, 3.4% active; AID 1347076, 2019; further: potency means the concentration at half of the fitted maximal effect; on the % scale 0 is the no-effect control and ±100 the full control effect; nearly all actives have a fitted effect of over 60% in size
#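 Cells of the MDR subline KB-V1 are plated, dosed with compound at multiple concentrations, and incubated 72 h at 37 degrees C; CellTiter-Glo is then added and luminescence read after 10 min.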
# Numbers without * were called inactive; i = inactive; ? = inconclusive; . = no result given; ! = not active in a repeat. Shown are actives, neighbours in structure and some others; about 6.9% of the full set was active somewhere. Unless noted, the call rests on the fitted dose curve; in most records, active means well fitted curve in the direction sought with a large enough effect; inconclusive means small, poorly fitted or top-dose-only effect, or another doubt; inactive means no such curve, though single readings can be large; an effect the other way counts as inactive or inconclusive.
SMILES,KB-3-1 tox,ASM inhibitor,SW480 rereplic,Giardia killer,MCF10A rereplic,KB-V1 cytotox
COc1ccccc1N=Cc1c(C)c(C#N)c2[nH]c3ccccc3n2c1=O,i,13%,-2%,1,?,i
CCN(CC)c1ccc(/C=C/c2nccc3ccccc23)cc1,i,.,.,.,.,i
CCN(CC)S(=O)(=O)c1cc([N+](=O)[O-])ccc1NNC(=O)Nc1ccc(Cl)c(Cl)c1,5.8µM*,-15%,27%,2,?,?
COc1ccc(CCNC(=O)CSc2cn(CCNC(=O)c3cccc(C(F)(F)F)c3)c3ccccc23)cc1OC,i,.,.,.,.,?
COc1ccc(OC)c(CNC(=O)COc2cc(=O)n(C)c3ccccc23)c1,i,3%,2%,36,7%,18µM*
O=C(COc1ccccc1F)Nc1ccc2nc(SCc3ccccc3)sc2c1,i,.,.,.,.,i
Cc1cccc(CNC(=O)c2ccc3oc(=O)n(Cc4ccccc4)c3c2)c1,i,.,.,.,.,?
CCc1cccc(CC)c1NC(=O)CN(C)S(=O)(=O)c1ccc2c(c1)n(C)c(=O)c(=O)n2C,i,.,.,.,.,?
Cc1ccc(CS(=O)(=O)c2ncc(Cl)c(C(=O)Nc3nnc(C(C)C)s3)n2)cc1,?,-6%,6%,-2,?,?
CCCCN(C)Cc1c(O)ccc2c(-c3ccccc3)cc(=O)oc12,?,145%,-17%,5,-2%,10µM*
Cc1ccc2[nH]c3ccccc3c(=O)c2c1,i,i,?,-4,16µM*,i
Cc1ccc(S(=O)(=O)N2CC(CO)=CCC2c2ccccc2)cc1 (centres undefined),i,.,.,.,.,?
Cc1nc(NS(=O)(=O)c2ccccc2)sc1C(C)(C)C,i,3%,-138%,6,-1%,18µM*
COc1ccc2c(C)nc(Nc3nc(-c4ccccc4)cc(=O)[nH]3)nc2c1,4.6µM*,0%,3.7µM*,6,4.6µM*,?
Cc1cc(C)nc(N2CCCC(C(=O)NCc3cccs3)C2)n1 (centres undefined),i,3%,-9%,9,-10%,16µM*
Cc1ccc2nc3c(c(Nc4ccc(O)cc4)c2c1)CCC3,i,-3%,?,9,?,i
CN(C)S(=O)(=O)c1ccc(Nc2nc(C3CC3)nc3c2nnn3Cc2ccccc2Cl)cc1,2.9µM*,.,9%,7,14%,?
C[C@H](Cn1cnc2c(N)ncnc21)OCP(=O)(O)O,.,.,-3%,.,13%,.
CCN(c1ccccc1)S(=O)(=O)c1ccc(NC(=O)c2nc(SC(C)C)ncc2Cl)cc1,i,.,.,.,.,i
COc1cccc(-n2c(SCC(=O)Nc3nnc(C)s3)nc3c([nH]c4ccccc43)c2=O)c1,i,.,.,.,.,i
Cc1cc(Nc2ccc3c(c2)OCCO3)c2cc(Cl)ccc2n1,i,-1%,2%,18,10%,15µM*
COc1ccc(COC(=O)c2sc3nc4n(c(=O)c3c2C)CCC4)cc1,i,-22%,-1%,-17,26%,8.2µM*
Cc1ccc(CN2C(=O)N/C(=C/c3ccc(-c4ccc(C(=O)O)cc4)o3)C2=O)cc1,i,i,4.6µM*,11,8.2µM*,i
NC(=NCCCCCCN=C(N)/N=C(\N)Nc1ccc(Cl)cc1)/N=C(\N)Nc1ccc(Cl)cc1,?,?,1.3µM*!,8,?,?
CCOC(=O)c1cccc(NC(=O)Cn2ncc3c4ccccc4n(Cc4ccccc4)c3c2=O)c1,i,.,.,.,.,i
SMILES,KB-3-1 tox,ASM inhibitor,SW480 rereplic,Giardia killer,MCF10A rereplic,KB-V1 cytotox
O=C(/C=C/c1cccnc1)/C=C/c1cccnc1,2.6µM*,0%,?,?,?,i
O=C(Nc1cccc(Cl)c1)N1CC2CCCN2c2ccccc21 (centres undefined),i,.,.,.,.,i
COc1cc2c(C#N)c(N3CCCCC3)nc(N)c2c(N)n1,?,159%,-3%,-8,?,8.2µM*
CCOc1cc(N2CCOCC2)c(OCC)cc1NC(=O)c1cccc(S(=O)(=O)N2CCOCC2)c1,i,-4%,0%,3,6%,15µM*
CCc1nnc(NC(=O)CSc2nnc(C3CC3)n2C)s1,i,2%,-1%,4,1%,i
CCOC(=O)C(=CNc1cc(C)ccc1[N+](=O)[O-])C(=O)OCC,i,4%,3%,9,-6%,?
CC(C)CC(NC(=O)OCc1ccccc1)C(=O)NC(Cc1ccccc1)C(=O)CCl (centres undefined),?,0%,6.5µM*,14,7.3µM*,?
Cc1cccc(Nc2nc(CC(=O)O)cs2)c1,i,-3%,-4%,13,5%,i
Cn1c(SCC(=O)Nc2nc(C(C)(C)C)cs2)nnc1C1CC1,i,3%,-31%,3,6.5µM*,i
COc1ccc(-n2nc(C(=O)N3CCN(c4ccccc4OC)CC3)c3c4ccccc4n(C)c3c2=O)cc1,i,.,.,.,.,i
O=C(CSc1nnc(-c2ccco2)n1Cc1ccccc1)NCc1ccccc1,i,2%,-4%,0,6%,i
COc1cccc(OCCCn2cc(/C=C3/C(=N)N4C=C(C)SC4=NC3=O)c3ccccc32)c1,i,13%,7%,1,8.2µM*,i
Cc1ccccc1N=C1Nc2ccc(Cl)cc2N[C@]12C[C@H]1CCCC(=O)N3CC[C@@H](C2)[C@@H]13,i,.,.,.,.,i
CCn1c2ccccc2c2cc(NC(=O)c3ccc(=O)oc3)ccc21,i,107%,?,-4,16µM*,i
CC(=O)N1CC(O)CC1C(=O)O (centres undefined),.,.,-2%,.,-1%,.
C=CCNC(=O)CSc1nc2sc3c(c2c(=O)n1CCCOC)CCC3,i,2%,-3%,33,6.5µM*,i
C#CCN(C1CCCC1)S(=O)(=O)C=C,?,.,.,.,.,i
N#CCC(=O)N/N=C/c1cn(Cc2cccc3ccccc23)c2ccccc12,?,-1%,15µM*,3,5.2µM*,i
O=C(c1ccc(Br)cc1)c1sc(N2CCOCC2)nc1-c1ccccc1,?,?,11%,-4,16µM*,?
Cc1ccc(N/C(=N/S(=O)(=O)c2cccs2)c2ccccc2)c(C)c1,?,-1%,?,-2,?,9.2µM*
CCOC(=O)N1CCN(c2ccc(S(=O)(=O)N(Cc3ccccc3)Cc3ccccc3)cn2)CC1,i,-5%,2%,-5,-7%,5.8µM*
Cc1ccc(S(=O)(=O)N2CCCCC2)cc1NC(=O)CSc1nnc(N)s1,i,3%,-1%,-13,0.58µM*,i

# Source: PubChem BioAssay (National Center for Advancing Translational Sciences (NCATS))
